Results published in PubChem BioAssay (NCI).
About 83,000 compounds went through this panel and 20% of them were active in at least one assay; those are over-represented in the sample as a whole.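 How to read the values: 0–100, growth inhibition (40 = 60% inhibited); 0, no net growth; -100 to 0, cell death (-40 = 40% of starting cells died; -100 = all dead).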 Active and inactive are the calls of the source. Rule for the calls: active = growth percent below 10; inactive = the rest.

These molecules were tested on HL-60(TB) leukemia (assay: NCI-60 one-dose screen, 48 h (100 = growth as untreated, 0 = no growth, -100 = all killed)). Details: 10 µM unless noted.

SMILES	growth
C=COCCCCCCCCCCCCCCCCCC	73.8% (inactive)
CCc1ccc(Oc2c(-c3ccc(OCCc4cccc(C(F)(F)F)c4)cc3O)n[nH]c2C(F)(F)F)cc1	50.9% (inactive)
O=S(=O)(O)c1cc(O)c2c(N=Nc3ccc(Nc4ccccc4)c4c(S(=O)(=O)O)cccc34)cc(S(=O)(=O)O)cc2c1	82.7% (inactive)
O=C(O)C1C[C@](O)(c2ccc(F)cc2)[C@@H](c2ccc(F)cc2)O1 (stereo not given in full)	91.6% (inactive)
Nc1nc(-c2ccc(Cl)cc2)nc2c1sc(=S)n2-c1ccccc1	103% (inactive)
COc1ccc(C(=O)Nc2ccc3nc(N4CCCCC4)cc(C)c3c2)cc1OC	60.3% (inactive)
Cc1ccc(C(=O)NCCCNc2nccc(-n3ccc4cccnc43)n2)cc1	105% (inactive)
O=C1C(=O)c2c(nc3ccc(C(F)(F)F)cn23)-c2ccccc21	-47% (active)
CCN1CCN(c2cc(C)c3cc(NC(=O)c4ccc(OC)c(OC)c4)ccc3n2)CC1	1.42% (active)
NC(=O)c1cccc(-c2ccccc2N2CCCCC2)c1	95.3% (inactive)
Cc1ccc(S(=O)(=O)n2cc(C3C(Cl)C(=O)N3c3ccc(N4CCOCC4=O)cc3)c3ccccc32)cc1 (stereo not given)	22.1% (inactive)
Clc1ccc(-c2nnc(-c3cccc4ccccc34)o2)cc1	112% (inactive)
COc1cc(/C=C/c2cc(O)c(C(C)=O)c(O)c2)cc2c1O[C@]1(C)CC[C@@H](O)C(C)(C)[C@H]1C2	28.1% (inactive)
CCCCCCCCOC(=O)c1c(C)[nH]c(/C=C2\N=C(c3ccc[nH]3)C=C2OC)c1C	4.96% (active)
C/C=C/CSC(C)(C)C(=O)NC	98.7% (inactive)
Cn1c(=O)c2[nH]c(=S)n(Cc3ccccc3)c2n(C)c1=O	101% (inactive)
COc1cc(C2CC(=O)Nc3c2c(C)nn3-c2nc3ccccc3[nH]2)c(OC)c2c1OCO2 (stereo not given)	26.2% (inactive)
C#CCOc1ccc(C2=NN(CC3CC3)C3N=C(Cl)c4ncn(CC5CC5)c4N23)cc1OCC#C (stereo not given)	99.1% (inactive)
O=C1Nc2ccccc2/C1=N/N=C/c1ccsc1	99.4% (inactive)
COc1ccc(/C=N/OCC(O)CNCc2ccccc2)cc1OC1CCCC1 (stereo not given)	105% (inactive)

SMILES	growth
CCN(CC)CCN1C(=O)c2c(c3c4ccccc4[nH]c3c3ccc4ccccc4c23)C1=O	-23.7% (active)
Cc1cc(Nc2ncc(Cl)c(Nc3ccccc3S(=O)(=O)C(C)C)n2)c(OC(C)C)cc1C1CCNCC1	-65% (active)
O=C1CCn2c1c(O)c1ccccc1c2=O	110% (inactive)
COc1ccc2[nH]cc(-c3nonc3-c3c[nH]c4ccc(Br)cc34)c2c1	76.1% (inactive)
CC(O)CNC(Cc1ccccc1)c1ccc2c(c1)OCO2 (stereo not given)	96.3% (inactive)
COc1ccc2c(c1)sc1nc(-c3ccccc3)c(-c3ccsc3)n12	14.2% (inactive)
N/N=C(/Cc1ccccc1)NNC(N)=S	97.8% (inactive)
COc1ccc(/C(C)=N/NC(=O)CSc2nc3ccccc3c(=O)n2CCc2ccc(S(N)(=O)=O)cc2)cc1	76.7% (inactive)
COc1cc(/C=C/C(=O)N2CCN(C(=O)c3cc(OC)c(OC)c(OC)c3)CC2)ccc1OCCCOc1cc2c(cc1OC)C(=O)N1CCC[C@H]1C=N2	-28% (active)
COc1cccc(C2C(C#N)=C(N)Oc3c2ccc2ccccc32)c1 (stereo not given)	-30.3% (active)
N#Cc1c(N)nc(-c2cc(F)cc(C(F)(F)F)c2)nc1-c1ccccc1F	92.8% (inactive)
CN1CCN(CC#CCOC(=O)CNC(=O)[C@]23CCC(C)(C)C[C@H]2C2=CC[C@@H]4[C@@]5(C)CC[C@H](O)C(C)(C)[C@@H]5CC[C@@]4(C)[C@]2(C)CC3)CC1	49.7% (inactive)
COc1ccc(/C=C/C(=O)C(CC2CCC2)C(=O)/C=C/c2ccc(OC)c(OC)c2)cc1OC	-27.5% (active)
CCCCNc1cc(-c2cn[nH]c2-c2cc(C)cc(OC)c2)nc(-c2cccnc2)n1	105% (inactive)
CCCCCN(CCCCC)CC(O)c1cc(C)c2ccc3cc(C(C)C)ccc3c2c1 (stereo not given)	-29.6% (active)
Cc1ccc(C(=O)Nc2ccc(CN3CCN(C)CC3)c(C(F)(F)F)c2)cc1C#Cc1cnc(N)c2ccc(C#N)cc12	30.9% (inactive)
COc1cc2c3c(c1)nc(C)n3CCC2	99.7% (inactive)
CC(NNC(C)c1ccccc1)c1ccccc1 (stereo not given)	113% (inactive)
COc1ccc(/C=C/C(=O)Nc2ccc(-c3nc4ccc(OC)cc4s3)cc2)cc1	99.3% (inactive)
Cc1nc(N/N=C/c2cn(-c3ccccc3)nc2-c2cc3ccccc3oc2=O)sc1N=Nc1ccccc1	89% (inactive)
